# Only some compounds are listed: those with a hit (about 15% of all), similar ones and a draw of the others.
# DT40 TDP1 CPT = DT40-hTDP1 cell growth loss with CPT. chicken DT40 Tdp1-/-;hTDP1 cells + 20 nM CPT, ATP luminescence, 48 h. Potency, µM (doses to about 46.2 µM), without a hit: at the top dose activity change, negative = growth inhibition, hits mostly inhibitors. 420,000 compounds, 12% hits. AID 686979; further: nearly all actives have a fitted effect of over 55% in size
#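 Chicken DT40 Tdp1-/- cells stably complemented with human TDP1 were seeded at 400 cells/well in medium containing 20 nM camptothecin, exposed to pin-transferred compounds, and grown at 37 °C for at least 48 hr. Viability was read as ATP luminescence.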
# TDP1 cell noCPT = qHTS for Inhibitors of human tyrosyl-DNA phosphodiesterase 1 (TDP1): qHTS in cells in absence of CPT | DT40 Tdp1-/- hTDP1 cells, no CPT, ATP luminescence, 48 h | Potency, µM (titrated, usually from 46.2 µM), for the others: at the top dose activity change, negative = growth inhibition, usual class: inhibitors | 420,000 compounds, 15% hits; further: nearly all actives have a fitted effect of over 55% in size
#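 Chicken DT40 Tdp1-/- cells complemented with human TDP1, screened without camptothecin (DMSO vehicle only), 400 cells/well. Compounds pin-transferred, cells incubated at 37 °C for at least 48 hr. Growth read as ATP-dependent luminescence (CellTiter-Glo, 30 min at RT).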
# ALOX12 inh = blocks human arachidonate 12S-lipoxygenase | P18054 | purified 12hLO, xylenol orange hydroperoxide absorbance | Potency, µM (highest dose often 108 µM), for inactives: top-dose activity change, negative = inhibition, actives largely listed as inhibitors | 580,000 compounds, 1.1% hits | AID 1671190
# Target sequence (P18054 whole entry, looked up): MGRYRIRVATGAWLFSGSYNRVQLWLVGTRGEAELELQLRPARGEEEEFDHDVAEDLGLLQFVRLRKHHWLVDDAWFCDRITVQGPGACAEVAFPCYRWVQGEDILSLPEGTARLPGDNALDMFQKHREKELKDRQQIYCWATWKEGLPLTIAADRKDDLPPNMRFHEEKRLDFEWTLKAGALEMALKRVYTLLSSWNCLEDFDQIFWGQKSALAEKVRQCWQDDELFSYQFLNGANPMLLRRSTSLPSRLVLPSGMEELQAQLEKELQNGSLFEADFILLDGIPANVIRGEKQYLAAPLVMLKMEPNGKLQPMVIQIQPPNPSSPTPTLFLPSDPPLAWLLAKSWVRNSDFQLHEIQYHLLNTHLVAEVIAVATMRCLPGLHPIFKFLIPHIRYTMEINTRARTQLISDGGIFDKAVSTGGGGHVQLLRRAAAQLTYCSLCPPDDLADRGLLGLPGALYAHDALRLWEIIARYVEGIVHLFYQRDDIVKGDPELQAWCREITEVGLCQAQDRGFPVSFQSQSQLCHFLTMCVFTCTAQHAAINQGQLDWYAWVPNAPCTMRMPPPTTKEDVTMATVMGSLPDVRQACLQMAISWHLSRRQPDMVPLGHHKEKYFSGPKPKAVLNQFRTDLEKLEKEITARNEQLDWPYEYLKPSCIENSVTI
#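 Purified human 12hLO at 150 nM in 25 mM Hepes, 0.01% Triton X-100, pH 7.0, preincubated 15 min at room temperature with compound. Reaction started with 40 uM arachidonic acid, 30 min at room temperature. Hydroperoxide measured by Fe-xylenol orange, 573/405 nm absorbance ratio.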
# RORg inh = ROR gamma (mouse) transcription inhibition. AID 2551. Drosophila S2 Gal4-RORgamma UAS-luciferase reporter, 20 h. 310,000 compounds, 5.4% hits. Potency, µM (series often up to 53.6 µM), for inactives: at the highest dose activity change, negative = inhibition, hits mostly inhibitors. P51450; further: nearly all actives have a fitted effect of over 60% in size
#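 Drosophila S2 cells stably expressing Gal4-DBD/mouse RORγ fusion under metallothionein promoter plus UAS-luciferase; compound 1 h, then 700 uM CuSO4 induction for 20 h at ambient temperature; inhibition read as reduced luminescence.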
# ELG1 DNA repair = inhibitors of ELG1-dependent DNA repair in HEK293T cells. HEK293T ELG1-luciferase reporter, luminescence, 16 h; DNA damage induced by 5-fluorouridine. Potency, µM (top dose mostly 46.1 µM), for inactives: at the highest dose activity change, negative = inhibition, usual class: inhibitors. 330,000 compounds, 2.3% hits; further: nearly all actives have a fitted effect of over 55% in size
#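 Step one: seed 2,000 cells per well. Step two: pin-transfer compound or DMSO alongside 5-fluorouridine. Step three: incubate 16 hr, 37 °C, 5% CO2. Step four: add ONE-Glo, wait 30 min, read luminescence.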
# Gal4-VP16 FLuc = Gal4-VP16 reporter inhibition counter-screen. 310,000 compounds, 3.5% hits. Potency, µM (doses to about 53.6 µM), inactives show at the highest dose activity, negative = inhibition, hits mostly inhibitors. Drosophila S2 Gal4-VP16 UAS-luciferase, luminescence, 20 h;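 further: Gal4-VP16 expression switched on by copper sulfate through the metallothionein promoter; nearly all actives have a fitted effect of over 50% in size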
# An asterisk follows results filed as active; ? = inconclusive; . = no result shown; [ ] = remark or other dose. The call rests on the fitted dose curve; in most records, active means well fitted curve in the direction sought with a large enough effect; inconclusive means small, poorly fitted or top-dose-only effect, or another doubt; inactive means no such curve, though single readings can be large; an effect the other way counts as inactive or inconclusive. On the % scale 0 is the no-effect control and ±100 the full control effect; potency means the concentration at half of the fitted maximal effect.
SMILES,DT40 TDP1 CPT,TDP1 cell noCPT,ALOX12 inh,RORg inh,ELG1 DNA repair,Gal4-VP16 FLuc
Cc1cccc(NC(=O)CCC(=O)N/N=C/c2cc([N+](=O)[O-])ccc2O)c1,?,?,-13%,8.9µM*,?,-7%
COc1ccc(S(=O)(=O)N(C)C[C@H]2Oc3ncc(-c4ccncc4)cc3C(=O)N([C@@H](C)CO)C[C@@H]2C)cc1,-21%,?,-42%,.,.,.
CN(Cc1ccccc1)C(=O)[C@@H]1CCCN1C(=O)[C@@H]1CCCN1C(=O)c1cccc2ccccc12,?,18µM*,-9%,.,.,.
COc1ccc(-c2noc(CSc3nnc(Cc4ccccc4)n3-c3cccc(C)c3)n2)cc1OC,16µM*,21µM*,11%,-1%,?,-4%
Cc1ccc(C)c(NC(=O)CN(C)C(=O)c2cccc(S(=O)(=O)N3CCN(Cc4ccccc4)CC3)c2)c1,18µM*,12µM*,0%,?,?,-25%
CC1(C)CC(n2c(=S)[nH]c3ccccc3c2=O)CCO1 (stereo not drawn),-14%,?,-21%,8.9µM*,-9%,8.9µM*
CN1/C(=C\C=C2/SC(=S)NC2=O)C(C)(C)c2ccccc21,8.2µM*,5.8µM*,-19%,?,?,?
O=C1CC2(CCN(C(=O)c3ccc(Br)cc3)CC2)Oc2ccccc21,?,18µM*,-8%,.,-25%,.
O=[N+]([O-])c1ccc(C[n+]2ccc(Cc3ccccc3)cc2)cc1,18µM*,10µM*,-14%,-4%,?,5%
Cc1nn(CC(=O)Nc2ccc3c(c2)nc2n3CCN(CC(C)C)C2)c(=O)c2ccccc12,.,.,-5%,.,.,.
O=C(NC1CCN(c2cc(-c3ccccc3)[nH]n2)CC1)c1ccc(F)cc1F,.,.,11%,.,.,.
O=c1c2ccccc2sn1-c1cccc(Cl)c1,1.8µM*,2.3µM*,?,.,.,.
Cc1cc(C)c(C#N)c(SCC(=O)Nc2ccccc2C(N)=O)n1,?,10µM*,3%,5%,?,-2%
Cn1cc(CN2CCOC[C@H]2c2ncc(-c3ccc(F)cc3F)[nH]2)c2ccccc21,.,.,3%[176 µM],.,.,.
COC(=O)c1ccc(OC(=O)/C=C/c2ccc(Br)o2)cc1,.,.,11µM*,.,.,.
OC1(c2csc(CN3CCOCC3)n2)CCN(Cc2ccccc2F)CC1,.,.,27%[176 µM],.,.,.
CN1CCOC(CNCc2ccc3ccccc3c2)C1 (stereo not drawn),.,.,18%,.,.,.
CCC1(N2CCN(S(=O)(=O)c3ccc4c(c3)CCCC4)CC2)CCN(C(=O)NC)C1 (stereo not drawn),.,.,32µM*,.,.,.
CCc1ccc(OCC(O)Cn2c(N3CCCCC3)nc3c2c(=O)[nH]c(=O)n3C)cc1 (stereo not drawn),?,?,?,44%,-47%,-1%
CS(=O)(=O)c1ccc(/C=C2\C=Cc3ccccc32)cc1,?,20µM*,.,.,.,.
CCCn1cnc2cc(NCc3cccc(OC)c3)ccc21,-23%,?,12%,7%,?,19%
Cc1cc(C(C)(C)C)oc1C(=O)O,-4%,0%,432%,3%,14%,-5%
CCCCCCOC(=O)CC(C(=O)OCCCCCC)S(=O)(=O)O (stereo not drawn),.,.,7%,.,.,.
COc1ccc([S+](=O)([O-])c2nnn3c2nc(NC2CC2)c2ccccc23)cc1,.,.,5%[6.33 µM],.,.,.
Cc1nonc1OCCNCc1c(C(=O)N(C)C)nc2ccc(Cl)cn12,-7%,-21%,-10%,3.2µM*,?,2.8µM*
Cc1ccc(/C=C/C(=O)c2ccccc(=O)c2O)c(C)c1,15µM*,21µM*,32µM*,7.1µM*,-27%,?
